Screening data from PubChem BioAssay.
Hits are enriched below; roughly 18% of the tested compounds scored in any of these assays.
VDR inh – Inhibitors of the vitamin D receptor (VDR): qHTS; VDR-SRC2-3 peptide fluorescence polarization, 2 h; Potency, µM, without a hit: max response, negative = inhibition, usual class: inhibitors; 400,000 compounds, 0.93% hits; AID 504847, 2011
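After 23 nl compound addition and a short centrifugation, plates sat for 2 hours at ambient temperature; polarization of fluorescence then indicated loss of VDR binding to peptide SRC2-3.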
PLK1 PBD inh – qHTS for Inhibitors of PLK1-PDB (polo-like kinase 1 - polo-box domain): Primary Screen | Plk1 PBD binding of FITC phosphopeptide, fluorescence polarization | Potency, µM, inactives show max response, negative = inhibition, hits mostly inhibitors | 360,000 compounds, 2.8% hits | AID 720504, 2013; further: series mostly up to about 57 µM; nearly all actives have a fitted effect of over 65% in size
GCN5L2 inh – qHTS Assay for Inhibitors of GCN5L2 | GCN5L2 HAT assay, ThioGlo1 CoA-SH fluorescence | Potency, µM (doses to about 58.9 µM), inactives show at the top dose activity change, negative = inhibition, actives largely listed as inhibitors | 390,000 compounds, 0.21% hits | AID 504327, 2011
Target sequence (Q92830 whole entry, looked up): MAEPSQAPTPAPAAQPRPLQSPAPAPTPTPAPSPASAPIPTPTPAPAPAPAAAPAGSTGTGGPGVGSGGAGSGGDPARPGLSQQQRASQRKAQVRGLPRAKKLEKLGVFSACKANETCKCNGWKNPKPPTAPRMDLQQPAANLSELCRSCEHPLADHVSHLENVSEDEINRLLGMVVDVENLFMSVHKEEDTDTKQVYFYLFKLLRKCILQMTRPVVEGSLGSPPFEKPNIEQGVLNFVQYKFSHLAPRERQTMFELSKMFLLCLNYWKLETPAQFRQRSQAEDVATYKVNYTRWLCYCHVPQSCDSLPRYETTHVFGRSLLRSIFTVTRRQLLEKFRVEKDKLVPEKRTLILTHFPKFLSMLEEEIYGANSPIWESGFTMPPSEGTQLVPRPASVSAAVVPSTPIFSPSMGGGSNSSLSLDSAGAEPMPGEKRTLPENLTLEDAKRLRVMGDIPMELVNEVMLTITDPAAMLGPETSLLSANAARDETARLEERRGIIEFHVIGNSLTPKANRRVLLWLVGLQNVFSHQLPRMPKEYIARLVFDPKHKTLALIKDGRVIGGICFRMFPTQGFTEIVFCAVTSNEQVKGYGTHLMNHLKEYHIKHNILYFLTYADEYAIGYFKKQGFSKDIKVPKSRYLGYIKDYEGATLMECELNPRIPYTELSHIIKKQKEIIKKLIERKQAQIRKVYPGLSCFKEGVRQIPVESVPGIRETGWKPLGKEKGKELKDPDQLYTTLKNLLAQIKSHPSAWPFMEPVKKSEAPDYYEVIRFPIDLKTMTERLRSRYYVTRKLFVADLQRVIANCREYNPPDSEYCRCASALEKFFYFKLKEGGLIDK
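Fluorescence readout, Ex340nm/Em540nm: ThioGlo1 (50uM final) reacts with free CoA thiol released as 20nM GCN5L2 acetylates H3(1-25) peptide (75uM) using acetyl-CoA (70uM). Compound and enzyme sat 15 min beforehand; 20 min room-temperature reaction.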
TDP1 block – qHTS Assay for Inhibitors of Tyrosyl-DNA Phosphodiesterase (TDP1). Tyrosyl-DNA phosphodiesterase 1 (Homo sapiens), Q9NUW8. recombinant TDP1, AlphaScreen DNA substrate cleavage. Potency, µM (titrated, usually from 130 µM), inactives show at the top dose activity change, negative = inhibition, usual class: inhibitors. 350,000 compounds, 0.28% hits; further: nearly all actives have a fitted effect of over 40% in size
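Tdp1 1 nM final; 15 min RT w/ cpd; substrate 15 nM, 5 min; beads 10 ug/ml, 10 min; AlphaScreen read. Neg ctrl: no enzyme.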
DT40 TDP1 no CPT – qHTS for Inhibitors of human tyrosyl-DNA phosphodiesterase 1 (TDP1): qHTS in cells in absence of CPT | DT40 Tdp1-/- hTDP1 cells, no CPT, ATP luminescence, 48 h | Potency, µM (highest dose often 46.2 µM), for inactives: at the highest dose activity change, negative = growth inhibition, usual class: inhibitors | 420,000 compounds, 15% hits | AID 686978, 2013; further: nearly all actives have a fitted effect of over 55% in size
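Seeded 400 DT40-hTDP1 cells/well (vehicle DMSO, no 20 nM CPT); pinned compounds; ≥48 hr at 37 °C; CellTiter-Glo luminescence as viability measure.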
TDP1 cell CPT – qHTS for Inhibitors of human tyrosyl-DNA phosphodiesterase 1 (TDP1): qHTS in cells in presence of CPT. 420,000 compounds, 12% hits. chicken DT40 Tdp1-/-;hTDP1 cells + 20 nM CPT, ATP luminescence, 48 h. Potency, µM (series often up to 46.2 µM), inactives show at the top dose activity change, negative = growth inhibition, hits mostly inhibitors; further: nearly all actives have a fitted effect of over 55% in size
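Chicken DT40 Tdp1-/- cells stably complemented with human TDP1 were seeded at 400 cells/well in medium containing 20 nM camptothecin, exposed to pin-transferred compounds, and grown at 37 °C for at least 48 hr. Viability was read as ATP luminescence.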
Active calls of the source: *; ? = inconclusive; / = no result shown; ! = not active in a repeat; [ ] = another dose, or the depositor's remark. The call rests on the fitted dose curve; in most records, active means well fitted curve in the direction sought with a large enough effect; inconclusive means small, poorly fitted or top-dose-only effect, or another doubt; inactive means no such curve, though single readings can be large; an effect the other way counts as inactive or inconclusive. On the % scale 0 is the no-effect control and ±100 the full control effect; potency means the concentration at half of the fitted maximal effect.

SMILES	VDR inh	PLK1 PBD inh	GCN5L2 inh	TDP1 block	DT40 TDP1 no CPT	TDP1 cell CPT
Clc1ccc(-c2nc(-c3ccccn3)no2)cc1Cl	16.1%	-5.4%	1.1%	5.1%	?	?
CCn1c2ccccc2c2nn(C)c(=N)nc21	10.5%	0.3%	-4.2%	1.1%	18.4µM*	14.6µM*
Cc1cc(NC(=O)CCN2C(=O)/C(=C/c3ccccc3Cl)SC2=S)no1	-15.3%	-13.7%	-11.4%	0.6%	-19.0%	-26.6%
CCOC(=O)CC(=O)CSc1nc2c(cc1C#N)CCC2	-0.6%	-23.7%	-19.4%	1.0%	20.6µM*	8.2µM*
CCOc1ccc(CCN2C(=S)N([C@@H](Cc3ccc(O)cc3)CN3CCC[C@@H]3CN3C(=S)NC[C@@H]3CC(C)C)C[C@@H]2Cc2ccc(O)cc2)cc1	/	-6.3%	/	/	3.66µM*	5.17µM*
O=C(NC1CCCCC1)c1nc(-c2c(F)cccc2F)oc1-c1ccccc1	/	-0.7%	/	/	25.9µM*	23.1µM*
CCNC(=O)NC(=O)COC(=O)C1CSC2(C)CCC(=O)N12 (stereo unspecified)	-8.5%	-1.9%	-1.9%	3.8%	25.2%	6.0%
Cc1nn(Cc2c(Cl)cccc2Cl)c(C)c1NC(=O)c1sc2ccccc2c1Cl	1.5%	-0.5%	-3.5%	-1.4%	16.4µM*	18.4µM*
CCN(CC)c1nc(NC2CCN(C)CC2)c2cc(OC)c(OC)cc2n1	/	/	/	/	10µM*	5.62µM*
COc1cccc(NC(=O)[C@@H]2CCC(=O)N2C2OC(=O)c3ccccc32)c1 (stereo partly specified)	-13.1%	8.0%	-4.0%	/	-8.5%	10.8%
CC(C)(C)OC(=O)NCc1ccc(NC(=O)c2nc[nH]c2C(=O)NCCCNC(=O)c2[nH]cnc2C(=O)Nc2ccc(CNC(=O)OC(C)(C)C)cc2)cc1	19.2%	-3.5%	0.0%	-2.9%	25.9µM*	13µM*
CCN(CC(=O)Nc1ccc(OC)cc1)C(=O)c1cc(-c2cccs2)nn1-c1ccccc1	-19.1%	-0.9%	-2.0%	-5.4%	16.4µM*	?
OCCN1CCN(Cc2cc(Br)cc(Br)c2O)CC1	-14.0%	-10.0%	-6.2%	2.1%	-24.0%	-15.1%
NC(=S)N/N=C/c1ccc2cccc(OCc3ccccc3)c2n1	7.7%	-13.3%	?	/	29.1µM*	?
O=C(O)/C=C\c1ccc(Cn2ccnc2)cc1	1.6%	/	-9.3%[21.4 µM]	4.8%[56.1 µM]	/	/
CCC(=NCCc1c(C)[nH]c2ccc(OC(F)(F)F)cc12)C1=C(O)CC(c2ccccc2)CC1=O (stereo unspecified)	-4.9%	-10.5%	-11.7%	3.8%	5.8µM*	4.61µM*
COc1ccc(-c2oc3ncn4nc(-c5cccc(C)c5)nc4c3c2-c2ccc(OC)cc2)cc1	-15.8%	/	4.2%	/	-1.4%	-19.6%
CCCCCCCCCCCCCCCC(=O)C(F)(F)F	9.9%	/	-16.9%	7.8%[56.1 µM]	-5.2%	8.4%
CC(C)c1cnc2c(c1SCc1cccc(F)c1)c(=O)n(C)c(=O)n2C	12.0%	/	-6.2%	2.7%	23.1µM*	16.4µM*
Cc1ccc2cc(CCNC(=O)C3CCCCC3)c(=O)[nH]c2c1C	-20.5%	1.1%	1.9%	/	-28.6%	?
Cc1cc(-c2ccc(S(=O)(=O)N(C)c3ccc(C)c(C)c3)s2)on1	7.8%	-3.0%	-12.8%	1.1%	4.11µM*	3.26µM*
CCCn1c2ccccc2c2cnn(CC(=O)NCc3cc(OC)ccc3OC)c(=O)c21	1.1%	/	-0.2%	-2.5%	?	18.4µM*
Cn1cnc(C(=O)NCc2ccc(CNC(=O)OC(C)(C)C)cc2)c1C(=O)NCc1ccc(CNC(=O)OC(C)(C)C)cc1	17.0%	-7.3%	-13.3%	-0.8%	?	20.6µM*
O=C(NNS(=O)(=O)c1ccc(Cl)cc1)c1cccc(S(=O)(=O)N2CCOCC2)c1	-5.7%	-5.6%	0.5%	/	-19.4%	-5.4%
FC(F)Sc1ccc(N=C2NN=C(c3ccc4c(c3)OCCO4)CS2)cc1	-18.4%	-29.5%	2.3%	9.5%	20.6µM*	18.4µM*
SMILES	VDR inh	PLK1 PBD inh	GCN5L2 inh	TDP1 block	DT40 TDP1 no CPT	TDP1 cell CPT
O=C(NCc1ccccc1Cl)C1CCCN(C(=O)c2cnn(-c3ccc(F)cc3)c2-n2cccc2)C1 (stereo unspecified)	0.0%	/	-2.9%	8.5%	/	/
COc1ccccc1C(=O)Nc1nc(-c2ccc(S(=O)(=O)N3CCOCC3)cc2)cs1	-14.2%	?	-5.3%	3.9%	2.31µM*	2.59µM*
Cn1ccnc1SCC(=O)Nc1nc2c(F)c(F)c(F)cc2s1	-0.3%	-1.8%	-1.5%	-6.1%	?	?
Cc1ccc(CN(C)C(=O)c2cccc(S(=O)(=O)N3CCc4ccccc43)c2)cc1	6.4%	-10.5%	-8.5%	-1.0%	20.6µM*	?
CCOC(=O)CSc1nc2ccc(C)cc2cc1C#N	3.0%	2.3%	-2.1%	-2.3%	-20.9%	-23.4%
CC(C)(C)OC(=O)N1CCC[C@H]1C(=O)O	-3.3%	-13.8%	-2.5%	10.9%	-3.5%	0.6%
CC1CCCCN1CCCNC(=O)c1cc(Sc2ccc(Cl)cc2)nc2ccccc12 (stereo unspecified)	3.8%	/	4.0%	5.2%	20.6µM*	18.4µM*
Cc1ccc(S(=O)(=O)N(C)CCN(C)c2nc(-c3cccs3)nc3ccccc23)cc1	-19.6%	/	/	-0.2%	20µM*	?
CC(C)NC(=O)c1ccc2c(=O)n(C3CCCC3)c(=S)[nH]c2c1	-11.7%	1.2%	-5.4%	1.0%	-13.5%	-19.6%
CCOc1ccc(-n2nc3ccc(NC(=O)c4ccc(-c5cccc(Cl)c5)o4)cc3n2)cc1	-17.9%	/	-17.1%	0.4%[12.3 µM]	-13.2%	0.2%
COc1ncc2nc(C)c(=O)n(CCc3ccccc3)c2n1	11.2%	/	-2.5%	/	?	?
Cc1ccc(-c2c[n+](CC(=O)Nc3nc(-c4ccc(F)cc4)cs3)c3n2CCC3)cc1	-6.5%	6.4%	1.8%	5.3%	10.3µM*	11.6µM*
O=C(OCC#CCSc1nnc(-c2cccc3ccccc23)o1)c1ccsc1	/	/	/	-5.6%	/	/
O=C(C[C@H]1C/C=C\C[C@H](NC(=O)OCC2c3ccccc3-c3ccccc32)C(=O)OC[C@@H]2CCCN2C1=O)NCCO	-21.2%	-4.0%	-2.9%	-7.3%	5.8µM*	4.11µM*
COc1ccccc1-c1cncnc1-n1ccnc1	-12.8%	/	-10.0%	22.4µM*	-27.1%	-5.6%
O=C(NCC1CCCO1)c1cc([N+](=O)[O-])ccc1N1CCC(Cc2ccccc2)CC1 (stereo unspecified)	-18.5%	-14.4%	-4.6%	2.3%	23.1µM*	?
